This is a sample that favours compounds with a hit; in the whole collection about 11% have one here.
Gal4-VP16 FLuc – VP16 counterscreen qHTS for inhibitors of ROR gamma transcriptional activity; hit rate 3.5% among 310,000; AID 2546, 2010; Potency, µM (titrated, usually from 53.6 µM), without a hit: at the highest dose activity, negative = inhibition, hits mostly inhibitors; Drosophila S2 Gal4-VP16 UAS-luciferase, luminescence, 20 h;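 further: Gal4-VP16 expression switched on by copper sulfate through the metallothionein promoter; potency means the concentration at half of the fitted maximal effect; on the % scale 0 is the no-effect control and ±100 the full control effect; nearly all actives have a fitted effect of over 50% in size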
RORg inh – qHTS for inhibitors of ROR gamma transcriptional activity; Potency, µM (titrated, usually from 53.6 µM), without a hit: at the highest dose activity change, negative = inhibition, most hits filed as inhibitors; hit rate 5.4% among 310,000; AID 2551, 2010; Drosophila S2 Gal4-RORgamma UAS-luciferase reporter, 20 h; further: potency means the concentration at half of the fitted maximal effect; on the % scale 0 is the no-effect control and ±100 the full control effect; nearly all actives have a fitted effect of over 60% in size
Target sequence (P51450 whole entry, looked up, the tested form may be a part): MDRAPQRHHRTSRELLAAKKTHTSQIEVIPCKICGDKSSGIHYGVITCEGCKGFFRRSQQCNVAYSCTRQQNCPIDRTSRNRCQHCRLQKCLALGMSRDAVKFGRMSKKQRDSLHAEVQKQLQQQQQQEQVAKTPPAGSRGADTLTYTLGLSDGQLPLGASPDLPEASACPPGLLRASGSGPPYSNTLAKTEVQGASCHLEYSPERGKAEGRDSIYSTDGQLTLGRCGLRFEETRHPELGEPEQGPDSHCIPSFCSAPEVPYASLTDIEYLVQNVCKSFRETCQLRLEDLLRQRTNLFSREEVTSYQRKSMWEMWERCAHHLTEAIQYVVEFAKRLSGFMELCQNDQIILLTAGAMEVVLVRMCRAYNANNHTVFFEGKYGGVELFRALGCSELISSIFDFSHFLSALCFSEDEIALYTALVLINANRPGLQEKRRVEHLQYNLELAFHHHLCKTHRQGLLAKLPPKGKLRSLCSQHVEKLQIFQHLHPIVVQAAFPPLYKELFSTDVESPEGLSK
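Luminescence from a UAS-regulated Photinus luciferase reporter in stably transfected Drosophila Schneider cells is measured; decreased signal marks ROR gamma inhibition. Fusion expression is induced by 700 uM copper sulfate for 20 hr.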
IL-1B inflam inh – qHTS for Inhibitors of Inflammasome Signaling: IL-1-beta AlphaLISA Primary Screen; THP-1 LPS/ATP IL-1B secretion, AlphaLISA, 16 h; hits give low values; activity change, % at 57.5 µM; hit rate 4.7% among 360,000; AID 743279, 2014; in the data active means activity change below about -50%; inconclusive means mostly about -30% to -49%; further: on the % scale 0 is the no-effect control and ±100 the full control effect
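Secreted IL-1B measured by AlphaLISA bead assay after 16 h compound exposure of THP-1 cells; compounds (final up to 57.5 uM) added 1 h before LPS (250 ng/mL) and ATP (1.25 mM) stimulation; lower signal means less secretion.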
SW480 rerep – A quantitative high throughput screen for small molecules that induce DNA re-replication in SW480 colon adenocarcinoma cells; SW480 DNA re-replication, Hoechst DNA content imaging, 48 h; Potency, µM (doses to about 46.1 µM), without a hit: at the top dose re-replication activation, hits mostly activators; hit rate 1.8% among 340,000; further: potency means the concentration at half of the fitted maximal effect; % of control where 0% means no effect; nearly all actives have a fitted effect of over 55% in size
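Image-based read-out: total Hoechst fluorescence of nuclei (405 nm excitation, 500-530 nm emission), with hits raising the fraction of high-intensity nuclei. SW480 colon cells incubated 48 hr with compounds at 37 C.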
MCF10A rereplic – A quantitative high throughput screen for small molecules that induce DNA re-replication in MCF 10a normal breast cells. MCF 10A DNA re-replication, Hoechst nuclear intensity, 48 h. Potency, µM (highest dose often 46.1 µM), for inactives: at the top dose activity, positive = re-replication, actives largely listed as activators. hit rate 2.9% among 350,000. AID 624296, 2012; further: potency means the concentration at half of the fitted maximal effect; % of control where 0% means no effect; nearly all actives have a fitted effect of over 50% in size
Starred values were filed as active, the others as inactive; [ ] = another dose, or the depositor's remark. Unless noted, the call rests on the fitted dose curve; in most records, active means well fitted curve in the direction sought with a large enough effect; inconclusive means small, poorly fitted or top-dose-only effect, or another doubt; inactive means no such curve, though single readings can be large; an effect the other way counts as inactive or inconclusive.

COc1ccccc1C(=O)NCC(=O)N/N=C/c1cc(Br)ccc1OCc1ccccc1 was read as Gal4-VP16 FLuc -9%, RORg inh 20%, IL-1B inflam inh -78*, SW480 rerep 26% and MCF10A rereplic -7%.
N#C/C(=C\c1coc2ccccc2c1=O)C(N)=S was read as Gal4-VP16 FLuc inconclusive, RORg inh 13µM*, IL-1B inflam inh 4, SW480 rerep inconclusive and MCF10A rereplic inconclusive.
For COc1ccc2c(CC(=O)N3CCN(S(=O)(=O)c4ccc(F)cc4)CC3)coc2c1 the results were IL-1B inflam inh 0, SW480 rerep 10% and MCF10A rereplic 2%.
Screening C=CCC[C@@H](Cc1ccc(F)cc1)C(=O)OC[C@@H]1CCCN1C(=O)[C@@H](CC=C)CC(=O)N(CCO)Cc1ccccc1 returned IL-1B inflam inh -73*, SW480 rerep 21% and MCF10A rereplic inconclusive.
`Cc1ccc(S(=O)(=O)N[C@H]2COC(=O)CC=C[C@@H](C)[C@H]3C=C[C@H](O)[C@@H](COC(=O)CC=C[C@H]2C)O3)cc1` gave Gal4-VP16 FLuc 9%[10 µM] and RORg inh 4%[10 µM].
`NC(=O)N1N=C2/C(=C/c3ccccc3)CCCC2C1c1ccccc1` (configuration not stated) gave Gal4-VP16 FLuc -14%, RORg inh 1%, IL-1B inflam inh -57*, SW480 rerep 18% and MCF10A rereplic 8.2µM*.
`O=C(Nc1nc(-c2ccccn2)cs1)Nc1ccc(F)cc1F` gave Gal4-VP16 FLuc inconclusive, RORg inh 3.5µM*, IL-1B inflam inh -83*, SW480 rerep inconclusive and MCF10A rereplic 14%.
COc1ccc(CNC(=S)Nc2cccc(OC)c2)cc1 was read as Gal4-VP16 FLuc 13µM*, RORg inh 18µM*, IL-1B inflam inh -27, SW480 rerep -1%[9.22 µM] and MCF10A rereplic -9%.
COc1ccc(CCNC(=O)C(NS(=O)(=O)c2cccc3nsnc23)C(C)C)cc1OC (configuration not stated) was read as Gal4-VP16 FLuc -8%, RORg inh -3%, IL-1B inflam inh 9, SW480 rerep -11% and MCF10A rereplic 1%.
For O=C(CSc1nnc(C2COc3ccccc3O2)o1)Nc1nccs1 (configuration not stated) the results were Gal4-VP16 FLuc 22µM*, RORg inh inconclusive, IL-1B inflam inh 20, SW480 rerep -5% and MCF10A rereplic 12%.
S=c1nc2ccccc2c2nc(-c3ccccc3Cl)[nH]n12 was read as Gal4-VP16 FLuc 1.6µM*, RORg inh 0.35µM*, IL-1B inflam inh 36, SW480 rerep 1% and MCF10A rereplic 1%.
`Cc1ccc(NC(=S)NNC(C)(C)C)cc1` gave Gal4-VP16 FLuc 0.25µM*, RORg inh inconclusive, SW480 rerep inconclusive and MCF10A rereplic -1%.
O=C(/C=C/c1cccs1)NNC(=O)c1ccccc1 was read as IL-1B inflam inh 0, SW480 rerep -1% and MCF10A rereplic 1%.
For CCOC(=O)C1(Cc2cccc(OC)c2)CCCN(Cc2nccn2CC)C1 (configuration not stated) the results were Gal4-VP16 FLuc inconclusive, RORg inh 3.5µM*, IL-1B inflam inh -4, SW480 rerep 7% and MCF10A rereplic 8%.
For CCOc1ccccc1NC(=O)c1ccccc1-c1nc(-c2ccccc2)no1 the results were Gal4-VP16 FLuc -14%, RORg inh inconclusive, IL-1B inflam inh 26, SW480 rerep 23µM* and MCF10A rereplic 26%.
For Cc1c(C(=O)Nc2ccccn2)oc2c(Cl)cccc12 the results were IL-1B inflam inh 12, SW480 rerep -3% and MCF10A rereplic 12%.
CCOC(=O)NC(=S)Nc1ccc(C(C)(C)C)cc1 was read as Gal4-VP16 FLuc 10µM*, RORg inh 2µM*, IL-1B inflam inh 17, SW480 rerep -1% and MCF10A rereplic 0%.
`S=C(Nc1ccccc1)Nc1nc2ccccc2n1CCOc1ccc(Cl)cc1` gave Gal4-VP16 FLuc 1.8µM*, RORg inh 2.2µM*, IL-1B inflam inh -88*, SW480 rerep inconclusive and MCF10A rereplic inconclusive.
`Fc1ccccc1NC(=S)N1CCN(C/C=C/c2ccccc2)CC1` gave Gal4-VP16 FLuc inconclusive, RORg inh inconclusive, IL-1B inflam inh -23, SW480 rerep 1% and MCF10A rereplic 17%.
For Cn1c(CCN2CCOCC2)nc2cc(NS(=O)(=O)c3ccccc3)ccc21 the results were Gal4-VP16 FLuc -3%, RORg inh 6%, IL-1B inflam inh -18, SW480 rerep inconclusive and MCF10A rereplic -11%.
Screening CCOc1ccc(NC(=O)c2ccc3c(c2)S(=O)(=O)N=C2CCCCCN23)cc1 returned IL-1B inflam inh -1.
Screening c1ccc2c(c1)Sc1ccccc1N2CCN1CCCC1 returned Gal4-VP16 FLuc -1%, RORg inh 21%, SW480 rerep 3% and MCF10A rereplic 7%.
`O=C1[C@H]2[C@H]3[C@H](O)[C@H](O)C/C(=N/OCc4ccccc4)[C@H]3CC[C@@H]2C(=O)N1c1cccc(Oc2ccccc2)c1` gave Gal4-VP16 FLuc -11%[10 µM] and RORg inh 8%[10 µM].
For CCOC(=O)N1CCC(NC(=O)c2cc(S(=O)(=O)NCCc3ccccc3)ccc2F)CC1 the results were Gal4-VP16 FLuc -1%, RORg inh inconclusive, IL-1B inflam inh -11, SW480 rerep 5% and MCF10A rereplic inconclusive.
Screening CCN(CC)c1ccc(NC(=S)Nc2ccc(F)cc2)cc1 returned Gal4-VP16 FLuc inconclusive, RORg inh 8.9µM*, IL-1B inflam inh inconclusive, SW480 rerep 3% and MCF10A rereplic -35%.
Screening COc1cccc(/C(C#N)=C/c2c(-c3ccc(Cl)cc3)nc3c(C)cccn23)c1 returned Gal4-VP16 FLuc 2%, RORg inh 4%, IL-1B inflam inh -65*, SW480 rerep 27% and MCF10A rereplic 28%.
`Cc1ccc2c(c1)C=CC(C#N)N2C(=O)c1ccccc1` (configuration not stated) gave Gal4-VP16 FLuc -10%, RORg inh -10%, IL-1B inflam inh 53, SW480 rerep 2.1µM* and MCF10A rereplic inconclusive.
Screening CC(C)(C)C1CCC(=NNC(=S)Nc2cccnc2)CC1 (configuration not stated) returned Gal4-VP16 FLuc -6%, RORg inh inconclusive, IL-1B inflam inh 16, SW480 rerep -3%[1.84 µM] and MCF10A rereplic -33%.
`O=C(/C=C/NNC(=O)c1ccccc1)c1ccccc1` gave Gal4-VP16 FLuc inconclusive, RORg inh 7.9µM*, IL-1B inflam inh 37, SW480 rerep inconclusive and MCF10A rereplic inconclusive.

Compound activity from PubChem.
